We go through seven sequences from the supplement of paper PMC6555819.

Assay in all cases: PBM binding z-score (relative to random genomic background probes); higher = stronger binding; sequences stand for … in GC…GCGATTGACAGCGTAGAATGAAGG
Test [1] deals with FXR:RXRa (NR concentration 270 nM, RXRa partner concentration 90 nM). The essentials: (§1)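 Random background probes are the reference for binding z-scores. These scores derive from regression-normalized fluorescence on custom Agilent 4×180K protein-binding microarrays incubated 1 h with ligand-free nuclear receptor dimers. Binding was detected with antibodies against each partner (one per run).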

The subject of test [2] is LXRa:RXRa (NR concentration 270 nM, RXRa partner concentration 90 nM). In outline: as §1
Test [3] deals with LXRa homodimer (NR concentration 270 nM). In outline: as §1
Test [4] relates to LXRb:RXRa (NR concentration 270 nM, RXRa partner concentration 90 nM). In outline: as §1
Test [5] concerns LXRb homodimer (NR concentration 270 nM). In outline: as §1
Test [6] has as its system PPARa:RXRa (NR concentration 270 nM, RXRa partner concentration 90 nM). The essentials: as §1
For test [7], the system named is PPARg:RXRa (NR concentration 180 nM, RXRa partner concentration 90 nM). In outline:
as §1

Test [8] deals with PPARg:RXRa 270nM:90nM, anti-RXR (NR concentration 270 nM, RXRa partner concentration 90 nM). In outline: as §1
Test [9] relates to PPARg:RXRa 30nM:10nM, anti-RXR (NR concentration 30 nM, RXRa partner concentration 10 nM). The essentials:
as §1

In test [10] the test system is PPARg:RXRa 90nM:30nM, anti-RXR (NR concentration 90 nM, RXRa partner concentration 30 nM). The essentials: as §1
The test system of test [11] is PPARg:RXRa DBDmut IVT, anti-RXR (DBD mutation: RXRa K156A/R161A, NR concentration 270 nM, RXRa partner concentration 90 nM). In outline: as §1
Test [12] concerns PPARg:RXRa IVT, anti-PPARg (NR concentration 270 nM, RXRa partner concentration 90 nM). In outline: as §1
Test [13] has as its system PPARg DBDmut:RXRa IVT, anti-PPARg (DBD mutation: PPARg1 K132A/R137A, NR concentration 270 nM, RXRa partner concentration 90 nM). The essentials:
as §1

Test [14] concerns PPARg DBDmut IVT, anti-PPARg (DBD mutation: PPARg1 K132A/R137A, NR concentration 270 nM). In outline: as §1
Test [15] concerns PPARg homodimer (NR concentration 180 nM). In outline:
as §1

In test [16] the test system is PXR:RXRa (NR concentration 270 nM, RXRa partner concentration 90 nM). The essentials: as §1
In test [17] the test system is PXR homodimer (NR concentration 270 nM). In outline:
as §1

In test [18] the test system is RARa:RXR (NR concentration 270 nM, RXRa partner concentration 90 nM). In outline:
as §1

The test system of test [19] is RARa homodimer (NR concentration 270 nM). The essentials:
as §1

Test [20] deals with RARb:RXRa (NR concentration 270 nM, RXRa partner concentration 90 nM). In outline: as §1

In the case of TCTTGTAGATCACCAGGAGGTTAAGAAAGATCGA, the PBM binding z-score is 0.307 in test [1]; 1.28 in [2]; -0.0899 in [3]; 0.866 in test [4]; -0.174 in test [5]; 1.39 in test [6]. Besides, the PBM binding z-score was -0.000569 in test [7]; 1.19 in test [8]; 2.45 in test [9]; 1.52 in [10]; 1.92 in test [11]; 1.27 in [12]. For the same sequence, the PBM binding z-score is 0.392 in test [13]; 0.634 in test [14]; -0.00402 in test [15]; 0.915 in [16]; -0.00438 in test [17]; 1.15 in [18]. The PBM binding z-score in test [19] was -0.698; in [20] it was 0.672.
With CTCGAAAGGTCGTGCTCAGGGGAGTATACCAAAC, the PBM binding z-score worked out at 4.81 in [1]; 3.33 in [2]; 0.243 in test [3]; 3.32 in test [4]; 0.229 in test [5]; 4.69 in test [6]. Also, the PBM binding z-score in test [7] was 2.3; in test [8] it was 3.33; in test [9] it was 0.905; in test [10], 2.16; in test [11] it was 0.876; in test [12], 1.67. The PBM binding z-score worked out at 0.228 in test [13]; 0.455 in test [14]; 1.54 in [15]; 2.79 in [16]; 0.224 in test [17]; 3.43 in [18]. For the same sequence, the PBM binding z-score in test [19] is -0.0621; in test [20], 3.88.
On to ACTATTAGTTGAGACGAGGGCAACCAATAGGTTG, for which the PBM binding z-score was 0.56 in test [1]; 0.143 in test [2]; -0.167 in test [3]; 0.143 in test [4]; -0.0545 in [5]; 0.282 in test [6]. Also, the PBM binding z-score worked out at 0.647 in test [7]; 0.464 in test [8]; 0.235 in test [9]; 0.58 in test [10]; 0.183 in test [11]; 0.992 in [12]. Moreover, the PBM binding z-score in [13] was 0.202; in [14], 0.799; in [15], 0.0729; in test [16], 1.75; in test [17], 0.385; in [18] it was 1.5. Further, the values for the PBM binding z-score in test [19] and in test [20] were 0.723 and 1.09, respectively.
Regarding TCTTGTAGATCCAAGGTTAAGAAAGCCGAAGCCT, the PBM binding z-score in test [1] is 0.319; in [2], 0.55; in [3] it was -0.254; in test [4], 0.993; in test [5], -0.378; in test [6] it was 1.65. Besides, the PBM binding z-score is 1.15 in test [7]; 3.41 in test [8]; 3.23 in test [9]; 3.55 in test [10]; 1.7 in test [11]; 0.596 in test [12]. For the same sequence, the PBM binding z-score in test [13] is 0.181; in [14] it was 0.325; in [15], 0.227; in [16] it was 0.966; in test [17], 0.261; in test [18], 1.18. In addition, the PBM binding z-score in test [19] was -0.206; in test [20], 0.88.
For TCAGCCAGGTGAAGGTAACTCAGGTACGCAGTCG, the PBM binding z-score was 0.00852 in test [1]; 1.19 in [2]; -0.431 in test [3]; 0.138 in test [4]; -1.48 in [5]; 0.696 in test [6]. Besides, the PBM binding z-score in test [7] was 0.4; in test [8], 1.32; in test [9], 2.09; in [10], 1.5; in test [11] it was 1.65; in [12], 1.33. For the same sequence, the PBM binding z-score was -0.394 in test [13]; -0.849 in test [14]; -0.828 in [15]; -0.0147 in test [16]; -0.594 in [17]; 0.481 in test [18]. Also, the PBM binding z-score in test [19] is -0.526; in test [20] it was 0.673.
With ACTAGTTGGTCAGCTAAGGTCACACACAATTCGG, the PBM binding z-score is 3.65 in test [1]; 3.51 in [2]; 2.56 in test [3]; 3.35 in test [4]; 0.836 in test [5]; 3.93 in test [6]. In addition, the PBM binding z-score in test [7] was 1.94; in test [8], 2.76; in test [9], 0.836; in test [10] it was 1.64; in [11], 1.38; in test [12] it was 2.77. Moreover, the PBM binding z-score is 0.873 in test [13]; 0.678 in test [14]; 3.37 in test [15]; 5.12 in [16]; 1.46 in test [17]; 4.92 in [18]. Besides, the PBM binding z-score in test [19] is 2.09; in test [20] it was 4.
With AGTCAAAGTTCACCTAGGTAACGTAAGATATGCT, the PBM binding z-score is 6.25 in [1]; 5.63 in [2]; 3.58 in test [3]; 3.92 in test [4]; 1.2 in test [5]; 4.94 in [6]. In addition, the PBM binding z-score stood at 7.15 in test [7]; 6.41 in test [8]; 3.81 in [9]; 5.63 in [10]; 1.22 in test [11]; 4.08 in test [12]. Besides, the PBM binding z-score in [13] is 1.35; in test [14], 1.84; in test [15] it was 2.06; in [16] it was 4.76; in test [17] it was 3.76; in test [18], 3.95. Further, the results for the PBM binding z-score in test [19] and in test [20] were 1.51 and 4.99, respectively.
